This note sets out measurements from PubChem BioAssay AID624351 (Southern Research Specialized Biocontainment Screening …, 2012).

The structures appear in SMILES notation. About 1,400 (58%) of roughly 2,400 compounds were called active.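 Rule for the calls: active = inhibition of 30% or more at any tested dose; inconclusive = primary hits over the limit that were never retested; inactive = the rest.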 So high a share suggests a set chosen from earlier hits. The list shows a part of the results.

The assay is described as follows: ADP Hunter readout inhibition without MgcRacGAP – biochemical, coupled enzyme counter-screen, artefact control for MgcRacGAP inhibitor project, dose response (AID 624351).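 Note: signal is the ADP detection kit reading of free GDP without any GAP enzyme.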 The following applies: fluorescence, no MgcRacGAP; series mostly up to 80 µM.
As to `Cc1ccc(/C=C2/C(=O)ON=C2c2ccccc2)o1`, the IC50 entry is “inactive”.

On to `NNc1cc([N+](=O)[O-])cc2c1C(=O)N(Cc1ccccc1)S2=O` (stereo not given), for which the IC50 result was “inactive”.

For `O=C(CNS(=O)(=O)c1ccccc1)N/N=C/c1ccc(O)cc1`, the IC50 is 61.6 µM (active).

Take `c1ccc(CNc2ccc(N3CCOCC3)cc2)cc1`: the IC50 is 5.39 µM (active).

As to `COc1cc(/C=N/NC(=S)NC2CC3CCC2C3)ccc1O` (stereo not given), the IC50 was 55.3 µM (active).

For `O=C(Cc1coc2cc(O)ccc12)N1CCN(S(=O)(=O)c2ccc(Br)cc2)CC1`, the IC50 was 21.6 µM (active).

On to `O=C(CCC1CCCC1)N1CCN(C2CCCC2)CC1`, for which the IC50 result is “inactive”.

For the compound `COCc1cc(C)nc(OCC(=O)N/N=C/c2ccc(O)cc2)c1C#N`, the IC50 is 79.7 µM (active).

`Cn1c(=O)c2ccccc2n2c(=S)[nH]nc12`: the IC50 was 13.2 µM (active).

As to `C=CCN=c1scc(C)n1/N=C/c1ccc(O)c(O)c1`, the IC50 was 15.4 µM (active).

In the case of `COc1ccc(CN2CCCN(C)CC2)c(OC)c1C`, the IC50 entry was “inactive”.

In the case of `O=C(CCN1CCCCCC1)Nc1ccc2c(c1)OCCO2`, the IC50 entry is “inactive”.

With `COc1cccc(OC)c1NC(=O)CN1CCN(C)CC1`, the IC50 result was “inactive”.

`Oc1ccc(/C=N/Nc2nc(N3CCCC3)nc(N3CCCC3)n2)cc1O`: the IC50 is 48.3 µM (active).

On to `Cc1cccc(C=Nc2ccc3c4c(cccc24)CC3)c1O`, for which the IC50 was 32.6 µM (active).

Consider `O=C(CN1CCN(Cc2ccccc2)CC1)NC(c1ccccc1)c1ccccc1`, for which the IC50 result is “inactive”.

On to `CCOC(=O)N/N=C/c1ccc(N2CCOCC2)s1`, for which the IC50 is 53 µM (active).

As for `CC(=O)N1CCN(c2ccc(NCc3ccc(F)cc3)cc2)CC1`, the IC50 was 10.9 µM (active).

Consider `COc1cc(/C=N/Nc2nc(C)cc(C)n2)ccc1O`, for which the IC50 is 60.7 µM (active).

Regarding `CCN(Cc1ccccc1)c1ccc(/C=N/N2CCOCC2)cc1`, the IC50 was 57.8 µM (active).

With `CN1CCN(Cc2coc3c(Cl)cc(Cl)cc3c2=O)CC1`, the IC50 entry is “inactive”.

Consider `O=[N+]([O-])c1cccc(CN2CCN(Cc3ccco3)CC2)c1`, for which the IC50 entry was “inactive”.

Take `COc1ccc(CNCC(=O)Nc2cc(OC)cc(OC)c2)cc1`: the IC50 entry is “inactive”.

For `Cc1ccc(O)c(N=Cc2sc3ccccc3c2Cl)c1`, the IC50 was 39.7 µM (active).

Turning to `Cc1ccc(Nc2ccc(N)cc2S(=O)(=O)O)cc1`, the IC50 was 40.2 µM (active).

For the compound `Oc1ccc(/C=N/Nc2cc(N3CCOCC3)nc(N3CCOCC3)n2)cc1`, the IC50 was 49.2 µM (active).

Regarding `CC(=O)N1CCN(CC(O)COc2ccc(Br)cc2)CC1` (stereo not given), the IC50 entry is “inactive”.

Consider `CC(=O)Nc1cccc(NC(=O)c2cccc(-c3ccc(O)cc3)c2)c1`, for which the IC50 was 59.1 µM (active).

On to `Oc1cc(O)cc(-c2cc3ccc(O)cc3o2)c1`, for which the IC50 was 25 µM (active).

Regarding `COc1cc(CNCc2ccccc2C(F)(F)F)cc(OC)c1`, the IC50 entry was “inactive”.

For the compound `Cc1ccc(Nc2c(-c3ccco3)nc3ccccn23)cc1`, the IC50 entry is “inactive”.

With `CCC1=NN2C(=N)/C(=C\c3ccc(SCc4ccco4)o3)C(=O)N=C2S1`, the IC50 result is “inactive”.

Consider `Cc1ccc(C(=O)Oc2csc(=S)n2C(=O)c2ccc(C)cc2)cc1`, for which the IC50 result is “inactive”.

Consider `C#CCOc1ccccc1CNC1CCN(Cc2ccccc2)CC1`, for which the IC50 result is “inactive”.

Take `c1ccc(Nc2cc(Nc3ccccc3)[nH]n2)cc1`: the IC50 is 57.9 µM (active).

With `CCOc1cc(CNc2ccc(N3CCCCC3)cc2)cc(Br)c1OCC(=O)NC(C)(C)C`, the IC50 is 20.4 µM (active).

As for `Nc1nc(N)c2[nH]c(=S)[nH]c2n1`, the IC50 entry is “inactive”.

With `CCN(CC)CCCNCC(=O)Nc1ccc2c(c1)CCC2`, the IC50 result is “inactive”.

On to `COc1cccc(OCC(O)CN2CCN(C)CC2)c1` (stereo not given), for which the IC50 entry is “inactive”.

`CC1CCC/C(=C\Nc2ccc(O)cc2)C1=O` (stereo not given): the IC50 is 31.8 µM (active).

Take `CCN(CC)c1ccc(N=Cc2c(C)[nH]c3ccccc23)cc1`: the IC50 is 41.6 µM (active).

As for `Cc1c(Cl)cccc1NC(=S)Nc1ccc2[nH]c(=O)[nH]c2c1`, the IC50 result is “inactive”.

As for `CCOC(=O)C1=C(C)NC(=O)CC1c1cc2c(cc1[N+](=O)[O-])OCO2` (stereo not given), the half-inhibitory concentration (IC50) is 64.2 µM (active).

`COc1ccc(C)cc1NC(=O)C(NCC(O)c1ccccc1)c1ccccc1` (stereo not given): the IC50 result is “inactive”.

Regarding `Cc1cc(C)c(S(=O)(=O)Nc2ccc(O)cc2)c(C)c1`, the IC50 was 68.4 µM (active).

For `O=C1C=CC2(C=C1)O[C@H](Cc1ccccc1)[C@@H](Cc1ccccc1)O2`, the IC50 result is “inactive”.

For the compound `COc1cc(/C=C2\C(=O)N(C)C(=S)N2C)ccc1O`, the IC50 was 30.2 µM (active).

In the case of `COc1cc(/C=N/n2c(C3CCCCC3)n[nH]c2=S)ccc1O`, the IC50 is 51.8 µM (active).

As to `O=[N+]([O-])c1ccc(N2CCN(CCOCCO)CC2)c([N+](=O)[O-])c1`, the IC50 result is “inactive”.

Regarding `CCN(CC)c1ccc(N=Cc2ccccc2[N+](=O)[O-])cc1`, the IC50 is 27.2 µM (active).

On to `O=S(=O)(O)c1cc(O)c2ccc(Nc3ccccc3)cc2c1`, for which the IC50 result is “inactive”.

Regarding `O=C(CNc1ccc(Oc2ccccc2)cc1)N1CCOCC1`, the IC50 result was “inactive”.

As for `C/C(=N\Nc1nc2ccccc2[nH]1)c1cccs1`, the IC50 was 28.4 µM (active).

For the compound `CCN(CC)S(=O)(=O)c1ccc(N/N=C/c2ccc(O)cc2O)nc1`, the IC50 was 29.4 µM (active).

In the case of `Cc1c(N=C2C=C(Br)C(=O)C(Br)=C2)c(=O)n(-c2ccccc2)n1C`, the IC50 was 24.2 µM (active).

In the case of `CCOc1ccc(C(=O)NC(=S)Nc2ccc(N3CCCCC3)cc2)cc1[N+](=O)[O-]`, the IC50 entry was “inactive”.

For the compound `COc1ccc(C=Nc2ccc3[nH]ncc3c2)c(O)c1`, the IC50 was 38.4 µM (active).

Turning to `Cc1nc2ccccc2n2c(O)c(CC(=O)O)cc12`, the IC50 was 33 µM (active).

Take `O=C(CNCc1ccco1)Nc1ccc(Oc2ccccc2)cc1`: the IC50 result was “inactive”.

`COc1cc(/C=C/c2sc3ccccc3[n+]2CCCS(=O)(=O)[O-])ccc1O`: the IC50 is 22.2 µM (active).

For `CC(Oc1ccc(Cl)cc1Cl)C(=O)Nc1ccc(O)cc1` (stereo not given), the IC50 was 46.9 µM (active).

Take `O=C1NC(=S)S/C1=C\c1cc(Cl)cc(Cl)c1O`: the IC50 result is “inactive”.

Regarding `COc1cc(/C=N/NC(=O)C(=O)Nc2ccccn2)ccc1O`, the IC50 was 27.8 µM (active).

As to `CCc1nnc(N/N=C/c2cc(Br)c(O)cc2O)n1N`, the IC50 was 72.7 µM (active).

For the compound `O=C(O)CCCn1c(=S)[nH]c2c(sc3ccc([N+](=O)[O-])cc32)c1=O`, the IC50 was 30.5 µM (active).

For `COc1ccc2nc(C)cc(SCC(=O)N/N=C/c3ccc(O)c(O)c3)c2c1`, the IC50 was 28 µM (active).

For `OCC1CCCN(C(=S)Nc2ccc(Nc3ccccc3)cc2)C1` (stereo not given), the IC50 is 41.7 µM (active).

Turning to `Nc1ccc2nc(N)sc2c1`, the 50% inhibitory concentration (IC50) is 11 µM (active).

On to `c1ccc(CC2CCN(Cc3ccccn3)CC2)cc1`, for which the IC50 result was “inactive”.

For the compound `N=C1/C(=C/c2ccc(Br)o2)C(=O)N=C2SC(CC(=O)N3CCCC3)=NN12`, the IC50 result was “inactive”.

For `O=C(c1ccccc1)c1ccc(C(=O)N2CCN(c3ccc(O)cc3)CC2)cc1`, the IC50 is 39 µM (active).

As for `CCC1(c2ccccc2)NC(=O)N(CC(=O)Nc2ccc(N3CCCC3)cc2C)C1=O` (stereo not given), the IC50 result was “inactive”.

With `O=C(O)c1ccc2nc(-c3ccco3)c(-c3ccco3)nc2c1`, the IC50 result is “inactive”.

`COC(=O)C1=C(C)N(CC2CCCO2)C(=O)/C1=C\c1ccc(O)cc1` (stereo not given): the IC50 is 24.4 µM (active).

`O=[N+]([O-])c1cc(Br)c(O)c(C=Nc2ccc(N3CCOCC3)cc2)c1`: the IC50 was 13.4 µM (active).

Regarding `COc1cc(/C=C2\SC(c3ccc(C)cc3)=NC2=O)cc(OC)c1O`, the IC50 entry is “inactive”.

In the case of `COc1ccc(/C=N/NC(=O)c2cc[n+]([O-])cc2)cc1O`, the IC50 was 35.3 µM (active).

Take `Cc1ccc(S(=O)(=O)N[C@H](C(=O)OCn2nnc3ccccc3c2=O)C(C)C)cc1`: the IC50 entry is “inactive”.

For `Cc1ccc(Cl)c(OCCCN(C)Cc2ccccc2)c1`, the IC50 entry was “inactive”.

As for `Cc1ccccc1OCCn1c(=S)[nH]c2c(N)ncnc21`, the IC50 was 68.2 µM (active).

For the compound `C=CCc1cccc(C=Nc2cc(Br)ccc2O)c1O`, the half-maximal inhibitory concentration (IC50) was 16.2 µM (active).

Consider `O=C(Nc1nc(-c2ccncc2)cs1)C1COc2ccccc2O1` (stereo not given), for which the IC50 result is “inactive”.

On to `COC(=O)c1[nH]c2cc(OC)c(OC)cc2c1NC(=O)Oc1ccccc1`, for which the IC50 was 19.5 µM (active).

For `CCN1CCN(CC(=O)N/N=C/c2cc(Br)cs2)CC1`, the IC50 result was “inactive”.

As to `C/C(CC(=O)Nc1ccc(N(C)C)cc1)=N\NC(=O)c1ccncc1`, the IC50 is 74.6 µM (active).

Turning to `CCN1CCN(c2ccc(N=Cc3ccccc3O)cc2)CC1`, the IC50 is 24.5 µM (active).

For `C[N+](C)(C)CCC(=O)N1C/C(=C/c2ccccc2)C(=O)/C(=C\c2ccccc2)C1`, the IC50 entry is “inactive”.

As for `CC(=O)c1c(Nc2ccc3c(c2)OCCO3)oc(C)cc1=O`, the IC50 was 77.3 µM (active).

With `COc1ccc2[nH]c3c(C)c4ccncc4c(C)c3c2c1`, the IC50 result is “inactive”.

For the compound `COc1cccc(OC)c1C(=O)N1CCN(Cc2ccc3c(c2)OCO3)CC1`, the IC50 entry was “inactive”.

Turning to `Cc1ccc(NC(=O)CN(C)C2CCCCC2)cc1Cl`, the IC50 entry was “inactive”.

Consider `CC1CCC/C(=C\c2ccc(O)cc2)C1=O` (stereo not given), for which the IC50 was 22.3 µM (active).

On to `Cc1ccc(-c2cnc(NCc3cc4c(cc3[N+](=O)[O-])OCO4)n2C)cc1C`, for which the IC50 result is “inactive”.

As to `Oc1ccc(/C=N/NC(=S)NCC2CCCO2)cc1` (stereo not given), the IC50 was 28.5 µM (active).

For the compound `COc1cccc(OC)c1OCCCCN1CCCC1`, the IC50 result was “inactive”.

Regarding `COc1cc(/C=N/NC(=O)C(=O)NCC2CCCO2)ccc1O` (stereo not given), the 50% inhibitory concentration (IC50) was 31.2 µM (active).

Turning to `COc1cc(/C=C/C(=O)OCC(=O)NCC2CCCCC2)ccc1O`, the IC50 is 35.4 µM (active).

Take `O=C(O)c1ccc(N/N=C/c2c[nH]c3ccccc23)cc1`: the IC50 was 47.5 µM (active).

Turning to `Cn1c(=O)[nH]c(=O)c2c1[nH]c(=S)n2Cc1ccccc1`, the IC50 was 19.2 µM (active).

Regarding `COc1cc(/C=N/Nc2nc3ccccc3s2)ccc1O`, the IC50 is 67.7 µM (active).

As for `Cc1cccc(Nc2c(-c3ccc(O)cc3)nc3ncccn23)c1`, the IC50 is 31.7 µM (active).

Consider `CC1=NN(C(N)=S)C(=O)C1N=Nc1ccc(O)cc1` (stereo not given), for which the IC50 is 19.5 µM (active).

As for `O=C1CCN(c2ccccc2)N1`, the IC50 result is “inactive”.

Consider `CC(C)CC(=O)N1CCN(Cc2cccc([N+](=O)[O-])c2)CC1`, for which the IC50 entry is “inactive”.

As to `COc1cccc(-c2ncc3ccccn23)c1`, the IC50 result is “inactive”.

Regarding `CCOc1cc(N2CCOCC2)c(OCC)cc1NCC(=O)N1CCN(Cc2ccccc2)CC1`, the IC50 result was “inactive”.

For `COc1ccc(C(=O)N2CCN(C3CCN(Cc4ccccc4)CC3)CC2)cc1OC`, the IC50 entry was “inactive”.

Take `COCCNCC(=O)Nc1nc(C)cs1`: the IC50 entry is “inactive”.

Take `CC[n+]1c(/C=C2\Sc3ccccc3N2C)ccc2cccc(C)c21`: the IC50 entry was “inactive”.

Turning to `OCCN(C=NC1=NN(c2cccc(C(F)(F)F)c2)CC1)CCO`, the IC50 is 42.2 µM (active).
